Several values for one entry are separate records, joined by “and”; a condition that tells them apart may be missing. Equal entries are not always repeated.

The assay relates to HL-1. Briefly: cardiomyocyte survival under oxidative or metabolic stress – cell-based, panel, H9c2 and HL-1, ATP luminescence, set 2, SAR follow-up (AID 651871).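 Note: cells exposed to stressor for 2 h before ATP readout; reference of the scale not given here.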 Conditions: H9c2/HL-1 cardiomyocytes, H2O2 oxidative stress; with H2O2, run 4, at 79 µM (top of the series).
Consider `CCOC(=O)c1cccc(NC(=O)CNC(=O)c2cc(-c3cc(OC)c(OC)c(OC)c3)nc3ccccc23)c1`, for which the activity (protection/inhibition) amounted to 25.9%. The same measure for `COc1ccc2nc(-c3cc(OC)c(OC)c(OC)c3)cc(C(=O)NCC(=O)Nc3ccc(C(C)=O)cc3)c2c1`: 37.2% and 50%.

Consider `COc1ccc2c(c1OC)C(=O)N1c3ccccc3C(=O)N(Cc3cccc(Cl)c3Cl)C21` (centres undefined), for which the activity (protection/inhibition) is 8.81% and -13.3% and 3.82%. For `COc1cc(-c2cc(C(=O)Nc3cccc(C(=O)NCc4ccccc4)c3)c3ccccc3n2)cc(OC)c1OC`, the activity (protection/inhibition) was 17.9%.
